# Results taken from ChEMBL document CHEMBL1961873, “Compounds: GSK PKIS; Assays: Nanosyn kinase panel” (2012).
# What was measured:
# [1] = molecular target: T1, Serine/threonine-protein kinase D2 (Homo sapiens) (UniProt Q9BZL6); details: at 1 µM;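 further: mean value of PRKD2 inhibition, from the GSK PKIS screening panel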
# T1 sequence (whole entry): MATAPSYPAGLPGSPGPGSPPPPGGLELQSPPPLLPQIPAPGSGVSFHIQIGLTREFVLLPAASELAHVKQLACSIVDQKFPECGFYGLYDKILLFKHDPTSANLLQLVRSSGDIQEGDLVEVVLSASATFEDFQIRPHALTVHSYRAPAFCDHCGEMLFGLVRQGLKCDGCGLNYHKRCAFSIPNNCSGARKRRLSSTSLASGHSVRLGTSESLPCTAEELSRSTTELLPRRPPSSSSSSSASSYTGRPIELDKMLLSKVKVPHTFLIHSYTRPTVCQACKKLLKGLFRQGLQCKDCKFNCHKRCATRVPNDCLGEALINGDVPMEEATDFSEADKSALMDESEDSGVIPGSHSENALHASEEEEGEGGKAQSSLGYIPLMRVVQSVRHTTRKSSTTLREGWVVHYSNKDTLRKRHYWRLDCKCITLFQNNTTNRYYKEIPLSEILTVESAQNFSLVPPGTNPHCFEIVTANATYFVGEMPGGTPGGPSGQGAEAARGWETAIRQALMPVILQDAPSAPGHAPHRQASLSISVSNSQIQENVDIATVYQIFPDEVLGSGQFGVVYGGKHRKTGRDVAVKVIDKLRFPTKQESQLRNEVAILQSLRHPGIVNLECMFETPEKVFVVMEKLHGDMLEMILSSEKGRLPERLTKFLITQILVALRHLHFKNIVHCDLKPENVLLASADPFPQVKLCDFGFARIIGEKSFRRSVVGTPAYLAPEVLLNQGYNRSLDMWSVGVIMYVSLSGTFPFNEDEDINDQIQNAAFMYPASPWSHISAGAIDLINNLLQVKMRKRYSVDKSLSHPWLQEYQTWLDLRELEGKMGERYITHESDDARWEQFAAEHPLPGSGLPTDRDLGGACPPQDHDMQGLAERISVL
# [2] = molecular target: T2, Serine/threonine-protein kinase D3 (Homo sapiens) (UniProt O94806); details: at 0.1 µM
# T2 sequence (whole entry): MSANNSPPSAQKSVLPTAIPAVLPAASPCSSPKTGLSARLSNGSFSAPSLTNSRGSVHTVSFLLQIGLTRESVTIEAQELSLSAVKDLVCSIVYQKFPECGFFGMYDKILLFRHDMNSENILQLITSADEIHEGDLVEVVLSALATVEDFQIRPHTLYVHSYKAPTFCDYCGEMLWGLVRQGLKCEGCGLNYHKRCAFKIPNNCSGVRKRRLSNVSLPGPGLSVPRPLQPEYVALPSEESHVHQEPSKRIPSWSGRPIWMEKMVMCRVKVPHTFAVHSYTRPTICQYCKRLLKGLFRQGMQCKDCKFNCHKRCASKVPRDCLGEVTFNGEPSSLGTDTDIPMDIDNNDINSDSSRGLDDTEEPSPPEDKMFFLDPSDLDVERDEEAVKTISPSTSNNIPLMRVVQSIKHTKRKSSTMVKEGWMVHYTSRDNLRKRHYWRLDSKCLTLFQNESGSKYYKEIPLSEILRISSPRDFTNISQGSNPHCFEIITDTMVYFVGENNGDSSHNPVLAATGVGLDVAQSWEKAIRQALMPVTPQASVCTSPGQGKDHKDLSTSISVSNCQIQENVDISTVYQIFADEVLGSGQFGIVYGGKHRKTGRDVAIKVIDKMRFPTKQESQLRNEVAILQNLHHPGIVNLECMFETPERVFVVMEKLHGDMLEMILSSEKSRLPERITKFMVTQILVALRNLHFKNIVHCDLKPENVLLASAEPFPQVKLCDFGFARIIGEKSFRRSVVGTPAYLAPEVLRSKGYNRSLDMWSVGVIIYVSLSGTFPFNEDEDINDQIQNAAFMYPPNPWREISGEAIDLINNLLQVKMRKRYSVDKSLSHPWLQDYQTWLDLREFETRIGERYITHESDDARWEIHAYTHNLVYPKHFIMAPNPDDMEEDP
# [3] = molecular target: T2, Serine/threonine-protein kinase D3 (Homo sapiens); details: at 1 µM
# [4] = molecular target: T3, cGMP-dependent protein kinase 1 (Homo sapiens) (UniProt Q13976); details: at 0.1 µM
# T3 sequence (whole entry): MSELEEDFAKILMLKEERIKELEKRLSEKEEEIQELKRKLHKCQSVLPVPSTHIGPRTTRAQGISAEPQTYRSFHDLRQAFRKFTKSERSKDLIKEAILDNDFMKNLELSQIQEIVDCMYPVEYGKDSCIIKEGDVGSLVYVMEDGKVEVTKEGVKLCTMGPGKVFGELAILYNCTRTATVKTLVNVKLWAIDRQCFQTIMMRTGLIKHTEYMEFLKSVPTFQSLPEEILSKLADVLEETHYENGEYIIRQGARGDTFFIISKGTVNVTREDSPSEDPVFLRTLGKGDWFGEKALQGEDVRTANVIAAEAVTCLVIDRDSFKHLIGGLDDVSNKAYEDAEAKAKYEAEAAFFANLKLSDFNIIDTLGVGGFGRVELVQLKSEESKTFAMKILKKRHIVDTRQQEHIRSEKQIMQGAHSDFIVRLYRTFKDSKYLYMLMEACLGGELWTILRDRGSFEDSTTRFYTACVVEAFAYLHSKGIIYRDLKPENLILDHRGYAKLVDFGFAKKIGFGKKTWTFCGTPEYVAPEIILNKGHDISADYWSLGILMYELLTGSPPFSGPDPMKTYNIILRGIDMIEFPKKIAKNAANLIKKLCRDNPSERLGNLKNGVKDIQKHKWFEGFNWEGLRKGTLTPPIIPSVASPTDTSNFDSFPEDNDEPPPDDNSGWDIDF
# [5] = molecular target: T3, cGMP-dependent protein kinase 1 (Homo sapiens); details: at 1 µM
# [6] = molecular target: T4, cGMP-dependent protein kinase 2 (Homo sapiens) (UniProt Q13237); details: at 0.1 µM
# T4 sequence (whole entry): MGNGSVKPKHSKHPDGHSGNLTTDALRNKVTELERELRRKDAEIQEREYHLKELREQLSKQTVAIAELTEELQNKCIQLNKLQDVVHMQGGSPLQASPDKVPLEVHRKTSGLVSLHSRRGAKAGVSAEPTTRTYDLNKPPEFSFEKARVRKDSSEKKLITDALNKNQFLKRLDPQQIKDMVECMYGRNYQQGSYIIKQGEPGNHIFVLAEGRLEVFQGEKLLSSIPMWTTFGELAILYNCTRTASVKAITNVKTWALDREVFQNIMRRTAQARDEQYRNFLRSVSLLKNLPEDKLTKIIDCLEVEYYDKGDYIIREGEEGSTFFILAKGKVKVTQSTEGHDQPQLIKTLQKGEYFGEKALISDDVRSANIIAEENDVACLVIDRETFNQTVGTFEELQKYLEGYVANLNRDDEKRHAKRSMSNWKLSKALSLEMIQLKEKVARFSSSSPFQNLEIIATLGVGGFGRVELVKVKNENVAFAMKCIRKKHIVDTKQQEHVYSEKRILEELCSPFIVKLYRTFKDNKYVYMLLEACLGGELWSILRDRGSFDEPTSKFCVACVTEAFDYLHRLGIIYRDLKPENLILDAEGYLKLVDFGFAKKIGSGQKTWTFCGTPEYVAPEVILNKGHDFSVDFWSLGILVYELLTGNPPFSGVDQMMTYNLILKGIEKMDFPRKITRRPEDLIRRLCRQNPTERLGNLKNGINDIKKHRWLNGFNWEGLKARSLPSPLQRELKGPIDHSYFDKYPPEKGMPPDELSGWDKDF
# [7] = molecular target: T4, cGMP-dependent protein kinase 2 (Homo sapiens); details: at 1 µM
# [8] = molecular target: T5, cAMP-dependent protein kinase catalytic subunit PRKX (Homo sapiens) (UniProt P51817); details: at 0.1 µM
# T5 sequence (whole entry): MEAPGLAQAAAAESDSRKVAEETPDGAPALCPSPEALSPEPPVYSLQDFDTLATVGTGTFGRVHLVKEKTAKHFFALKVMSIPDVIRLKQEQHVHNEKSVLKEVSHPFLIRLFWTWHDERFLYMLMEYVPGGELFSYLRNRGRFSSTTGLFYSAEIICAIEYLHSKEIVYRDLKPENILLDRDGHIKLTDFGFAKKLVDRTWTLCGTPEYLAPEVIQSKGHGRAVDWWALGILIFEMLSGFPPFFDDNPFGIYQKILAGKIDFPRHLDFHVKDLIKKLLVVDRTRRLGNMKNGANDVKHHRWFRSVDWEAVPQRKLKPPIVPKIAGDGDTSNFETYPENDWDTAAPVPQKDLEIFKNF
# [9] = molecular target: T5, cAMP-dependent protein kinase catalytic subunit PRKX (Homo sapiens); details: at 1 µM
# [10] = molecular target: Rho-associated protein kinase 1 (Homo sapiens) (UniProt Q13464); details: at 0.1 µM;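 further: values are mean percent inhibition of ROCK1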
# Chain of Rho-associated protein kinase 1 (Homo sapiens) (Q13464 2-1354 limits assumed): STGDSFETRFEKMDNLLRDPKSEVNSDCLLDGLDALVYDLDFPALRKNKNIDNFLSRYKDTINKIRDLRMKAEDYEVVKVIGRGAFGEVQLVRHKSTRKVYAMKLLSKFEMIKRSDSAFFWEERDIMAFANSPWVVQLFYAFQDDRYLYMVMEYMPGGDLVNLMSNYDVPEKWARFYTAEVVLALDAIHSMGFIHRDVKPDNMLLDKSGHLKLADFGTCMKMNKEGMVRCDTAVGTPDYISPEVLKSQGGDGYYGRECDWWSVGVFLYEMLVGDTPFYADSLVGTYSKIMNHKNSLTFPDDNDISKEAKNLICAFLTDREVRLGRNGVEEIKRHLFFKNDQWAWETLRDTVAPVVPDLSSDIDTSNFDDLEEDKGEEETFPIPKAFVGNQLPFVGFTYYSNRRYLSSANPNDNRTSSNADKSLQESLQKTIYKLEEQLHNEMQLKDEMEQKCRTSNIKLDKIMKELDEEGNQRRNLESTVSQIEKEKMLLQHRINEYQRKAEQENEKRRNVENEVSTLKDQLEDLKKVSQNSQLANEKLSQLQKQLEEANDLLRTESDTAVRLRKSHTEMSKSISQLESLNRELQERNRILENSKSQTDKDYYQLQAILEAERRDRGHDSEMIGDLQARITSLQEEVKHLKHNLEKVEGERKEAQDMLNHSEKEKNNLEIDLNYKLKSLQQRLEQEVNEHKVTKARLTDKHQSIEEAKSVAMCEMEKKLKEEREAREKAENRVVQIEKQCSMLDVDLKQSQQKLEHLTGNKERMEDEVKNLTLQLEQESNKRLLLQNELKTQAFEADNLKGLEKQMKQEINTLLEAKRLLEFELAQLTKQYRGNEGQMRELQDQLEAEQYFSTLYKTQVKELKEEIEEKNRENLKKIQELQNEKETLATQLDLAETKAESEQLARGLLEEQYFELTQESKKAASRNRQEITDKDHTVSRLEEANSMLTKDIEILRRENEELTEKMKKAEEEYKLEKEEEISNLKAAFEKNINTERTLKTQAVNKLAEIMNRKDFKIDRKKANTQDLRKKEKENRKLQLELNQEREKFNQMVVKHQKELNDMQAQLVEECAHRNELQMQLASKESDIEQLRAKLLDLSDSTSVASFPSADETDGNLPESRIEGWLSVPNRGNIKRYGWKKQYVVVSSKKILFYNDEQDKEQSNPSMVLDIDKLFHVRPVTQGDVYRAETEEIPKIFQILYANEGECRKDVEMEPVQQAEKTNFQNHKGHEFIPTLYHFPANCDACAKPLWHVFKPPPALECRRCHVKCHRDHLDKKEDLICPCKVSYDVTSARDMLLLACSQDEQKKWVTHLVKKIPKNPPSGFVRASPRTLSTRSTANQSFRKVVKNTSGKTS
Structure (SMILES),inhibition [1],inhibition [2],inhibition [3],inhibition [4],inhibition [5],inhibition [6],inhibition [7],inhibition [8],inhibition [9],inhibition [10]
COc1cc2ncn(-c3cc(OCc4cccs4)c(C(N)=O)s3)c2cc1OC,-0.96%,-1.14%,-2.04%,3.61%,7.44%,3.73%,6.83%,3.18%,-3.65%,2.39%
C#Cc1cccc(Nc2ncnc3ccc(OCCCCNCCS(C)(=O)=O)cc23)c1,26.7%,3.35%,15%,1.04%,7.37%,2.75%,8.83%,2.48%,4.38%,1.86%
O=C1Nc2ccccc2/C1=C/Nc1ccc(-n2cncn2)cc1,6.07%,4.94%,6.5%,3.06%,5.48%,2.51%,14.4%,2.56%,7.18%,1.71%
COc1cc(Nc2ncc3c(C)nc(-c4cccc(C(F)(F)F)c4)n3n2)cc(OC)c1OC,4.32%,2.48%,2.79%,0.96%,5.81%,4.61%,6.16%,3%,7.31%,-0.86%
O=C1Nc2ccc(I)cc2C1=Cc1cc(Br)c(O)c(Br)c1,1.24%,3.73%,3.16%,3.82%,5.76%,2.47%,6.45%,0.49%,2.04%,2.76%
COc1cc(C)c(N(C)C(=O)CN(C)C)cc1Nc1nc(Nc2cccc(F)c2C(N)=O)c2cc[nH]c2n1,-0.62%,-1.31%,0.06%,0.67%,3.77%,2.1%,2.31%,0.78%,-0.64%,0.77%
CN(C)CCOc1ccc(-c2cc(-c3ccc4c(c3)CCC4=NO)c(-c3ccncc3)o2)cc1,1.9%,-0.84%,0.31%,-1.48%,3.68%,-0.1%,11.2%,-0.21%,-1.72%,-1.57%
NS(=O)(=O)c1ccc(N/N=C2\C(=O)Nc3ccc(C(=O)NCCCn4ccnc4)cc32)cc1,22.3%,5.36%,17.6%,4.15%,18.9%,4.37%,28.2%,3.32%,7.39%,2.63%
COC(=O)Nc1nc2ccc(Sc3ccc(NC(=O)Nc4cc(C(F)(F)F)ccc4F)cc3)cc2[nH]1,0.52%,1.06%,0.51%,0.91%,1.52%,-0.08%,0.57%,0.23%,-1.11%,-0.63%
Cc1nnc(-c2ccc(C)c(-c3ccc(C(=O)NCc4ccc(Cl)cc4)cc3)c2)o1,-0.8%,2.09%,-0.1%,2.07%,5.32%,3.25%,3.86%,2.66%,5.13%,1.51%
CCc1nccc2c1nc(-c1nonc1N)n2CC,3.17%,1.43%,2.71%,0.88%,7.44%,2.5%,21.1%,-0.13%,-0.42%,1.09%
NCc1ccc(-n2c(-c3nonc3N)nc3cnccc32)cc1,41.3%,8.56%,40%,6.05%,26.6%,16%,60.2%,5.92%,29.4%,80.6%
COc1ccc2cc(-c3c(-c4ccncc4)nc(-c4ccc(S(C)(=O)=O)cc4C)n3C)ccc2c1,4.27%,3.99%,4.2%,5.14%,8.86%,5.61%,6.44%,5.93%,12.1%,8.02%
COc1cc(Nc2ncc(-c3ccccc3)o2)cc(OC)c1OC,-0.05%,-1.81%,-1.6%,1.84%,1.3%,-0.12%,1.47%,0.22%,0.75%,0.49%
CN(C)c1ccc2c(c1)/C(=C/Nc1ccc(S(N)(=O)=O)cc1)C(=O)N2,5.28%,3.16%,4.44%,2.39%,1.76%,1.53%,8.65%,0.94%,2.58%,0.76%
O=C(Nc1n[nH]c2cc(-c3cc(F)ccc3F)ccc12)C1CC1,4.95%,3.61%,3.98%,3.55%,4.78%,2.47%,5.6%,1.14%,1.88%,-0.49%
N#Cc1ccc(Oc2nccc(-c3c(-c4ccc(F)cc4)ncn3C3CCNCC3)n2)cc1,5.05%,5.58%,5.89%,2.79%,2.48%,2.19%,2.92%,1.03%,2.01%,2.51%
